The record followed here is PubChem BioAssay (EPA / NIEHS).

Experiment [1] deals with Retinoic acid receptor RXR-alpha (Homo sapiens) (UniProt P19793). Briefly: OT_NURR1_NURR1RXRa_1440: Odyssey Thera (OT) 24-hour HEK293T Protein Complementation Assay for Nurr1/retinoid X receptor (RXR) (AID 2283386; active means hit-call score of the fitted dose curve at least 0.9, where 1 is the maximum). Put shortly:
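Fluorescence PCA read-out; HEK293T; 24 h post-dose; bait/prey fused to reporter fragments; gain-of-signal fit vs DMSO negative control.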

The target of experiment [2] is Peroxisome proliferator-activated receptor gamma (Homo sapiens) (UniProt P37231). In words: OT_PPARg_PPARgSRC1_0480: Odyssey Thera (OT) 8-hour Protein-Complementation Assay for Peroxisome Proliferator-activated Receptor Gamma / SRC-1 Co-activator (AID 2283387; active means hit-call score of the fitted dose curve at least 0.9, where 1 is the maximum). Put shortly:
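HEK293T transiently transfected with PPARg and SRC-1 fused to Venus YFP fragments, compounds 8 h at 37C. Fixed, Draq5-stained cells imaged; nuclear/cytoplasmic 488 nm fluorescence ratio over at least 350 cells per image; gain fitted versus DMSO.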

Experiment [3] has the same target. In words: OT_PPARg_PPARgSRC1_1440: Odyssey Thera (OT) 24-hour Protein-Complementation Assay for Peroxisome Proliferator-activated Receptor Gamma/ SRC-1 Co-activator (AID 2283388; active means hit-call score of the fitted dose curve at least 0.9, where 1 is the maximum). The gist of the method:
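HEK293T cells transiently transfected with PPARg and SRC-1 fused via (Gly4Ser)2 linker to split Venus YFP fragments (IFP1/IFP2) were dosed 24 h; fixed, Draq5-stained, imaged at 488/635 nm; nuclear/cytoplasmic fluorescence ratio scored versus DMSO baseline, gain-of-signal.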

A short description of experiment [4]: CEETOX_H295R_11DCORT: CeeTox H295R High-throughput Steroidogenesis Assay for 11-Deoxycortisol (11DCORT) (AID 2283432). The note with it: actives raise or lower the signal. The gist of the method:
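H295R cells prestimulated 48 h with 10 uM forskolin, then exposed 48 h to chemical in 0.1% DMSO. 11-Deoxycortisol in medium quantified by HPLC-MS/MS after MTBE extraction; bidirectional fit versus DMSO. MTT viability read in same wells.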

The nature of experiment [5]: CEETOX_H295R_OHPREG: CeeTox H295R High-throughput Steroidogenesis Assay for OH-Pregnenolone (OHPREG) (AID 2283434). The following applies: actives raise or lower the signal. The gist of the method: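 Secreted 17alpha-hydroxypregnenolone measured by HPLC-MS/MS after liquid-liquid extraction. Human adrenal H295R cells received 48 h forskolin (10 uM) stimulation before 48 h chemical exposure at 0.1% final DMSO; MTT viability in same wells; bidirectional fit against DMSO.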

A short description of experiment [6]: CEETOX_H295R_OHPROG: CeeTox H295R High-throughput Steroidogenesis Assay for OH-Progesterone (OHPROG) (AID 2283435). The note with it: actives raise or lower the signal. Put shortly:
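HPLC-MS/MS quantification of 17alpha-hydroxyprogesterone secreted by H295R cells after 48 h chemical exposure, following 48 h 10 uM forskolin prestimulation. Gain or loss of signal fitted relative to DMSO. Viability checked by MTT in the same wells.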

Experiment [7] can be described thus: CEETOX_H295R_CORTIC: CeeTox H295R High-throughput Steroidogenesis Assay for Corticosterone (CORTIC) (AID 2283437). The note with it: actives raise or lower the signal. The gist of the method: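 Medium corticosterone was quantified by tandem mass spectrometry following 48 hours of chemical exposure (0.1% DMSO) in human H295R cells previously stimulated 48 hours with 10 uM forskolin. Viability checked by MTT; chemicals diluted and retested when viability fell below 70%.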

Experiment [8] can be described thus: CEETOX_H295R_CORTISOL: CeeTox H295R High-throughput Steroidogenesis Assay for Cortisol (AID 2283438).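 Further: cortisol secreted into medium quantified by LC-MS/MS.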 The note with it: actives raise or lower the signal. Put shortly:
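Read-out: cortisol in culture medium by reverse-phase C18 HPLC with ESI-positive tandem MS, after MTBE liquid-liquid extraction. Cells: human adrenal H295R, forskolin-primed (10 uM, 48 h) before 48 h chemical exposure in 0.1% DMSO.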

A short description of experiment [9]: CEETOX_H295R_DOC: CeeTox H295R High-throughput Steroidogenesis Assay for DOC (AID 2283439). The note with it: actives raise or lower the signal. Put shortly: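 Human adrenocortical H295R cells, passages up to 10, received 10 uM forskolin for 48 h before chemical addition. After another 48 h exposure in 0.1% DMSO, secreted DOC was measured by LC-MS/MS, with gain or loss fitted against DMSO controls.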

The nature of experiment [10]: CEETOX_H295R_ESTRADIOL: CeeTox H295R High-throughput Steroidogenesis Assay for Estradiol (AID 2283440).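 Further: estradiol secreted into medium quantified by LC-MS/MS after dansyl derivatisation.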 The following applies: actives raise or lower the signal. The gist of the method:
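H295R adrenocortical cells were prestimulated with 10 uM forskolin for 48 h, then exposed to test chemical in 0.1% DMSO for 48 h. Medium estradiol was extracted with MTBE, dansyl-derivatized and quantified by HPLC-MS/MS; bidirectional fit versus DMSO.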

Experiment [11] is described as follows: CEETOX_H295R_ESTRONE: CeeTox H295R High-throughput Steroidogenesis Assay for Estrone (AID 2283441).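 Further: estrone secreted into medium measured by LC-MS/MS after dansyl derivatization.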 The note with it: actives raise or lower the signal. The gist of the method:
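Forskolin-stimulated H295R cells are treated 48 h with chemical, and estrone in the medium is measured by LC-MS/MS. Activity is fitted in both directions relative to DMSO controls, with chemicals diluted until MTT viability reaches at least 70%.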

Experiment [12] in a line: CEETOX_H295R_PROG: CeeTox H295R High-throughput Steroidogenesis Assay for Progesterone (PROG) (AID 2283442). The following applies: actives raise or lower the signal. The gist of the method:
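H295R human adrenal cells were prestimulated with 10 uM forskolin for 48 h, then exposed to test chemical (0.1% DMSO final) for 48 h. Medium progesterone was MTBE-extracted and quantified by HPLC-MS/MS, with bidirectional fitting against DMSO.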

Read-out in experiment [13]: Tumor necrosis factor receptor superfamily member 6 (Homo sapiens) (UniProt P25445)
Briefly: LTEA_HepaRG_FAS: Life Technologies and Expression Analysis (LTEA) Assay for Fas cell surface death receptor (FAS) using HepaRG (AID 2283447). The following applies: mRNA level, 48 h; actives raise or lower the signal. Put shortly: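 FAS transcript level was measured by TaqMan qRT-PCR against three housekeeping genes after 48 h chemical exposure. Cells were HepaRG, 0.5% DMSO vehicle, with a top concentration of 100 uM and half-log dilutions over eight points, in duplicate.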

Read-out in experiment [14]: Fatty acid synthase (Homo sapiens) (UniProt P49327)
Briefly: LTEA_HepaRG_FASN: Life Technologies and Expression Analysis (LTEA) Assay for Fatty Acid Synthase (FASN) using HepaRG (AID 2283448). The note with it: mRNA level, 48 h; actives raise or lower the signal. The gist of the method:
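HepaRG, 48 h exposure, 8-pt half-log series top 100 uM, 0.5% DMSO vehicle, duplicates. Readout: FASN transcript by Fluidigm qRT-PCR; housekeeping-normalized; bidirectional curve fit vs DMSO baseline.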

Read-out in experiment [15]: Cyclin Dependent Kinase Inhibitor 1A (CDKN1A), CDKN1A (gene 1026)
In words: LTEA_HepaRG_CDKN1A: Life Technologies and Expression Analysis (LTEA) Assay for Cyclin Dependent Kinase Inhibitor 1A (CDKN1A) using HepaRG (AID 2283450). The following applies: mRNA level, 48 h; actives raise or lower the signal. Put shortly: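 Differentiated human HepaRG cells, pre-cultured 48 h, were exposed in duplicate for 48 h in serum-free induction medium to eight half-log concentrations up to 100 uM (0.5% DMSO). CDKN1A mRNA was measured by qRT-PCR, normalized to ACTB/GAPDH/POLR2A, bidirectionally fitted versus DMSO.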

Read-out in experiment [16]: catalase (CAT), CAT (gene 847)
In words: LTEA_HepaRG_CAT: Life Technologies and Expression Analysis (LTEA) Assay for catalase (CAT) using HepaRG (AID 2283452).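 On AC50: TaqMan qRT-PCR signal normalized to ACTB GAPDH and POLR2A housekeeping genes.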 The note with it: mRNA level, 48 h; actives raise or lower the signal. The gist of the method: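 Expression of CAT was quantified by TaqMan qRT-PCR with ACTB/GAPDH/POLR2A normalization after 48 h chemical exposure of HepaRG. Eight-point half-log series, top 100 uM, in 0.5% DMSO; gain or loss fitted against vehicle.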

Read-out in experiment [17]: Cyclin D2 (CCND2), CCND2 (gene 894)
Briefly: LTEA_HepaRG_CCND2: Life Technologies and Expression Analysis (LTEA) Assay for Cyclin D2 (CCND2) using HepaRG (AID 2283449). The note with it: mRNA level, 48 h; actives raise or lower the signal. The gist of the method:
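CCND2 transcript levels, quantified by qRT-PCR and normalised to three housekeeping genes, were fitted bidirectionally against 0.5% DMSO. HepaRG cultures were dosed 48 h in duplicate with an 8-point half-log series up to 100 uM.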

The target in experiment [18] is Retinoic acid receptor RXR-alpha (Homo sapiens) (UniProt P19793). Briefly: OT_NURR1_NURR1RXRa_0480: Odyssey Thera (OT) 8-hour HEK293T Protein Complementation Assay for Nurr1/retinoid X receptor (RXR) (AID 2283385; active means hit-call score of the fitted dose curve at least 0.9, where 1 is the maximum). The gist of the method: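 Read-out: fluorescence from protein-fragment complementation between Nurr1 and RXRα in human HEK293T cells, 8 h after dosing. DMSO served as negative control; increased signal counted as activity.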
Retinoic acid receptor RXR-alpha (Homo sapiens), sequence (P19793 whole entry, looked up, the tested form may be a part): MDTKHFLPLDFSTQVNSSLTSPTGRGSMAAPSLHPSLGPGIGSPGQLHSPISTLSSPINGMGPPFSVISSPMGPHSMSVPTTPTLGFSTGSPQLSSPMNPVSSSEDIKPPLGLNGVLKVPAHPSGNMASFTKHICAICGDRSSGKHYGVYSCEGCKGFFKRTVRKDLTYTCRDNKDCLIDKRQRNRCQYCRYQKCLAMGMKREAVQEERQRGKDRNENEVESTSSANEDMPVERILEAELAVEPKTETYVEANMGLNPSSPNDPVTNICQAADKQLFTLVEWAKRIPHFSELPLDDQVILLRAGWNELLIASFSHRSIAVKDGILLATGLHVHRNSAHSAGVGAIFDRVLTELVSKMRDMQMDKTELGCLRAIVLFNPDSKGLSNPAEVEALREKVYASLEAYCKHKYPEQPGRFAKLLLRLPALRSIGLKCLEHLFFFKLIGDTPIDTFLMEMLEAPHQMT

Results filed as inconclusive are left out. Active and inactive are the calls of the source. How the source made its calls, unless noted: active means hit-call score of the fitted dose curve at least 0.9, where 1 is the maximum; inactive means score below 0.9.

Fatty acid synthase (Homo sapiens), sequence (P49327 whole entry, looked up): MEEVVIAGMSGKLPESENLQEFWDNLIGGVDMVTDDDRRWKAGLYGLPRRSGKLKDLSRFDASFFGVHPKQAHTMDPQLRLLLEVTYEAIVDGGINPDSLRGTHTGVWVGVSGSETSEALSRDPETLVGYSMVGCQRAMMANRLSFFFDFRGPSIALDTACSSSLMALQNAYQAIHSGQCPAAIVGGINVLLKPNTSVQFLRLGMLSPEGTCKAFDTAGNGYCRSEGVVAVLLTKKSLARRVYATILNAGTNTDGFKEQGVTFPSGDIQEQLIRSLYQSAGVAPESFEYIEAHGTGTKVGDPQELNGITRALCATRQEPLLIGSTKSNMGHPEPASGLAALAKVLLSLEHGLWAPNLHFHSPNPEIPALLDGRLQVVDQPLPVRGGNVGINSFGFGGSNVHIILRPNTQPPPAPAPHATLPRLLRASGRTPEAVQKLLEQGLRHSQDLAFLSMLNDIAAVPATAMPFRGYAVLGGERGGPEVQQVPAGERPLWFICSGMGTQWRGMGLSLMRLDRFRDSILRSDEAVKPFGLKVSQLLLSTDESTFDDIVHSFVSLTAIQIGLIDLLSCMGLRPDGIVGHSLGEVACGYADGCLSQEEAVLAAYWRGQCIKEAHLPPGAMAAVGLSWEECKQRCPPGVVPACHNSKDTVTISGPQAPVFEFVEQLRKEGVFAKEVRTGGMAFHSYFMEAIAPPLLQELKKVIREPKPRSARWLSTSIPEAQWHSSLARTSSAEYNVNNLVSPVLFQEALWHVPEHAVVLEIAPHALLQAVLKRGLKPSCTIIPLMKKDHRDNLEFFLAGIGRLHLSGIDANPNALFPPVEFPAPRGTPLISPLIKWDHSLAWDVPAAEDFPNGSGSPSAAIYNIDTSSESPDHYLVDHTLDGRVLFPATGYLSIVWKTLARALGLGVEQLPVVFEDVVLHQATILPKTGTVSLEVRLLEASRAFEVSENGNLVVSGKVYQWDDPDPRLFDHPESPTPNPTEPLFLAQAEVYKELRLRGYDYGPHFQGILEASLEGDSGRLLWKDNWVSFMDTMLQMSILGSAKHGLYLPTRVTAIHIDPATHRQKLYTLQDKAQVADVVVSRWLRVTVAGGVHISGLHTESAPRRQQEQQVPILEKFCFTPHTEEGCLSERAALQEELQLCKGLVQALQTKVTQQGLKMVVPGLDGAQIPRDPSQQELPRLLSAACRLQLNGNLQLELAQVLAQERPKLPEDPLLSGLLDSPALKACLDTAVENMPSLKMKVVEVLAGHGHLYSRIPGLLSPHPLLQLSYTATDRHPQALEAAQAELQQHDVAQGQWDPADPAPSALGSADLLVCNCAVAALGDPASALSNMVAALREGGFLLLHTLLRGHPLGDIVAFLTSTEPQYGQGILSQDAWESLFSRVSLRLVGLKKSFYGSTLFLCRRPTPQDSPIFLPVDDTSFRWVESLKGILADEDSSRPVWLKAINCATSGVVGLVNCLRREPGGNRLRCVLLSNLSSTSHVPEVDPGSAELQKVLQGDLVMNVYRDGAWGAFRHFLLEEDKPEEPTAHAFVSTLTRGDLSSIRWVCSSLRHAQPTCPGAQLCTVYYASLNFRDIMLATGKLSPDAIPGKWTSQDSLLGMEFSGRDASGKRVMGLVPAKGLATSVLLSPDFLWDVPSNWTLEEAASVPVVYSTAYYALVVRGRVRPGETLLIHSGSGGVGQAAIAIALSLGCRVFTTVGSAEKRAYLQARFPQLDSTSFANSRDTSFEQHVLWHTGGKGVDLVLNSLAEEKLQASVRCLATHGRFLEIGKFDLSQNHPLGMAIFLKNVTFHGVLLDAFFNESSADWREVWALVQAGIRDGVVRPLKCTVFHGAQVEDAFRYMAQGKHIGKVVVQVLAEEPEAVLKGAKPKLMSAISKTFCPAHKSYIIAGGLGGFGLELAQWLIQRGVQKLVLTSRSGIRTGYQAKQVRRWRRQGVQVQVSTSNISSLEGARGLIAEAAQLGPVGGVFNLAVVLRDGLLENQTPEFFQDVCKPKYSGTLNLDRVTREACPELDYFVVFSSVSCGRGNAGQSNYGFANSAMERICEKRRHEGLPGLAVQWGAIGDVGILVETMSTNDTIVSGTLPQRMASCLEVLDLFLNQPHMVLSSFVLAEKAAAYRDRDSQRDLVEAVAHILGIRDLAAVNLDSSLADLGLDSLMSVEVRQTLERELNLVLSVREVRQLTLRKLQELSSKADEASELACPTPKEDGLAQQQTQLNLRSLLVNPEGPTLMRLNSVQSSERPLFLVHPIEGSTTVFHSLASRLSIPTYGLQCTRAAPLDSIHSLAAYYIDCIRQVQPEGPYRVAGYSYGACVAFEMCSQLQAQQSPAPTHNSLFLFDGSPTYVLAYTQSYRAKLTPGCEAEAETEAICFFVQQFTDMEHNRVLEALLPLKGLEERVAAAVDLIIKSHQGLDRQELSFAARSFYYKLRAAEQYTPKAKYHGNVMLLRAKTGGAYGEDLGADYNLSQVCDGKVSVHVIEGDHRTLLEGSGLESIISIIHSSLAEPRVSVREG
Peroxisome proliferator-activated receptor gamma (Homo sapiens), sequence (P37231 whole entry, looked up, the tested form may be a part): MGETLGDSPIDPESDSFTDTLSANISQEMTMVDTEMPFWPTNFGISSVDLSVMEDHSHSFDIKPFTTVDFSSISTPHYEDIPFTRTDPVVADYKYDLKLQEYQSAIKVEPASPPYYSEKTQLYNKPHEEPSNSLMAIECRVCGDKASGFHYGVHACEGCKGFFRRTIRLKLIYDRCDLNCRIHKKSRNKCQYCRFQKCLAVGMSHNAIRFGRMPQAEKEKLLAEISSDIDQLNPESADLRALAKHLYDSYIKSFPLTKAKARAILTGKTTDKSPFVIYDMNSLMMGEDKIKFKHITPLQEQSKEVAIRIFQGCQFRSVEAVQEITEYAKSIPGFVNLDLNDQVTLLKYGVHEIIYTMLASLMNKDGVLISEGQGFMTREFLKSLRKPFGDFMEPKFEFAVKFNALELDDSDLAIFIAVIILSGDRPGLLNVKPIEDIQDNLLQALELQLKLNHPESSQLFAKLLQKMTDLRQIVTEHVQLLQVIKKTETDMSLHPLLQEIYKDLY

As a reminder, the AC50 is the concentration at which the activity in the assay is half-maximal. In the case of `COC(=O)c1c(Cl)c(Cl)c(C(=O)OC)c(Cl)c1Cl`, the call in experiment [1], in [2], in experiment [3], in [4], in experiment [5] and in [6] was inactive. Moreover, the call in experiment [8], in experiment [11], in experiment [12], in [13], in experiment [14] and in experiment [15] was inactive. Also, the outcome in [16] was inactive. For the same molecule, the AC50 in experiment [7] is 16.1 µM (active); in experiment [9], 50 µM (active); in experiment [10] it was 27.4 µM (active).
For the molecule `O=C(O)c1cc(N=Nc2ccc(S(=O)(=O)Nc3ccccn3)cc2)ccc1O`, the outcome in experiment [1], in experiment [2], in [3], in experiment [13], in experiment [14] and in [17] was inactive. The call in [15] and in experiment [16] was inactive.
As for `O=C(O)CCN(C1(C(=O)NO)CCCC1)S(=O)(=O)c1ccc(Oc2ccc(F)cc2)cc1`, the result in [1], in experiment [2], in [3], in experiment [13], in [14] and in experiment [17] was inactive. The call in experiment [15] and in [16] was inactive.
As to `O=C(CCCCCCCCc1cccnc1)N1CCC(C=C(c2ccccc2)c2ccccc2)CC1`, the molecule was called inactive in experiment [18], in experiment [2], in experiment [3] and in experiment [17]. The AC50 was 12 µM (active) in [1], 50 µM (active) in experiment [13], 27 µM (active) in experiment [15] and 22.5 µM (active) in experiment [16].
For `CCCCCCCCO`, the outcome in [1], in experiment [2], in experiment [3], in experiment [4], in experiment [6] and in [8] was inactive. Also, the molecule was classed as inactive in experiment [9], in [11], in experiment [12], in experiment [13], in experiment [14] and in [17]. The molecule was called inactive in experiment [15] and in experiment [16].
